Data: PubChem BioAssay AID588726 (The Scripps Research Institute Molecular Screening Center, 2011)
Out of some 360,000 compounds screened, about 8,200 (2.3%) were called active. The sample as a whole holds a higher share of actives than the screen did. A number with no mark means an inactive call. No stated cut-off is given here; in the data, active means inhibition above about 27%; inactive means the rest.

Molecular target: Fructose-bisphosphate aldolase (Mycobacterium tuberculosis (strain ATCC 25618 / H37Rv)) (UniProt P9WQA3)
Assay: M. tuberculosis aldolase activity blockers – biochemical, fluorescence, strain H37Rv, primary screen (AID 588726);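 further: 0% = vehicle and 100% = reference inhibitor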
Details: purified M. tuberculosis FBA, fluorescence read-out, at 1 µM, active compounds read high

Chain of Fructose-bisphosphate aldolase (Mycobacterium tuberculosis (strain ATCC 25618 / H37Rv)) (P9WQA3 whole entry, looked up): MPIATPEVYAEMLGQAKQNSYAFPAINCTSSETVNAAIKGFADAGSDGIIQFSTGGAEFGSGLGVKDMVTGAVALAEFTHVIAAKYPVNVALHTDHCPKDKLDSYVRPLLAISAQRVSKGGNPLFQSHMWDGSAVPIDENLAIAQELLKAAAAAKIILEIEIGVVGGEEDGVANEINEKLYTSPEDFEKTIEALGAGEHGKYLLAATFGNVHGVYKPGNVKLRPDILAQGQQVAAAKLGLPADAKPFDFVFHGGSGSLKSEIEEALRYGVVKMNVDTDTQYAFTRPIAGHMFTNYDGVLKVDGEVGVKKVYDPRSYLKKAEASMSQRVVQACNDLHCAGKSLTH

SMILES	inhibition
CCCC(O)(c1ccccc1)C(c1ccccc1)c1ccccn1 (stereo not given)	-3.41%
CC(C)(C)C(=O)CSc1nc2ccccc2o1	2.23%
COc1ccc(C(F)(F)F)cc1N/C=C\c1nnnn1-c1ccc(C)cc1	1.79%
Cc1cc(C)cc(NC(=O)CSCc2cnn(-c3ccccc3)c2-n2cccc2)c1	-1.78%
CC(C)C(OC(=O)c1cccs1)C(=O)NC1CCCCC1 (stereo not given)	3.33%
O=c1c2cc([N+](=O)[O-])ccc2nc2n1CCC2	3.1%
c1cnc(NC2C3CC4CC(C3)CC2C4)nc1 (stereo not given)	1.67%
CCOC(=O)COc1nc(C)cc(C(F)(F)F)c1C#N	75.7% (active)
COC(=O)c1onc(-c2c(OC)cc(OC)cc2OC)c1C(=O)OC	-3.51%
COc1ccc(/C=C/C(=O)OCC(=O)Nc2cccc(Oc3ccccc3)c2)c(OC)c1	-1.32%
O=C(COC(=O)c1ccc(Cl)nc1)NCc1ccc2c(c1)OCO2	-2.36%
CCOC(=O)N1CCN(C(=O)c2cc3c(ccc4ccccc43)oc2=O)CC1	48.8% (active)
O=C1NC(c2ccccc2)Oc2ccccc21 (stereo not given)	6.04%
Oc1ccc(Br)cc1C=Nc1ccc2[nH]ncc2c1	39.7% (active)
CC(C)OCCCNc1ncnc2c1[nH]c1ccc(F)cc12	31.8% (active)
Cc1ccc(C)c(NS(=O)(=O)c2cc(Br)cnc2N)c1	3.42%
CCCCOC(=O)Nc1sc2nc(C)cc(C)c2c1-n1cccc1	5.62%
N#CC1=C(N)Oc2[nH]c(=S)[nH]c(=O)c2C12C(=O)Nc1ccccc12 (stereo not given)	126% (active)
COc1ccc2c(c1)cc1n2CCN=C1NN	41.9% (active)
O=C(NNC(=O)C1CCN(c2ncccn2)CC1)c1ccccc1	1.54%
Cc1ccc(S(=O)(=O)N2CC(=O)Nc3ccccc32)cc1C	-0.25%
C=CCO/N=C/C1=C(O)C(C(=O)OC)C(C)(C)CC1=O (stereo not given)	0.55%
CCCC/C=C/c1cccc2nncn12	27.5% (active)
CCc1ccc(Oc2coc3cc(OC(=O)c4cc5ccccc5oc4=O)ccc3c2=O)cc1	13.1%
Cc1ccc(C2CC(c3cccc(NS(C)(=O)=O)c3)=NN2S(C)(=O)=O)cc1 (stereo not given)	-2.56%
Nc1nc2cc(Cl)ccc2n1N	1.5%
Cc1ccc2nc(/C(C#N)=C\c3ccc(OC(=O)c4cccs4)cc3)[nH]c2c1	36.1% (active)
CC1=C(C(=O)N2CCOCC2)CC(CC(=O)NCc2cccs2)C(=O)N1CCCN1CCCC1=O (stereo not given)	2.87%

SMILES	inhibition
CCN(CC)S(=O)(=O)c1ccc(NC(=O)c2cccnc2Cl)c(NC(=O)c2cccnc2Cl)c1	-0.1%
CN(Cc1ccccc1)CC(O)COc1ccc(CNCc2cc3ccccc3s2)cc1 (stereo not given)	0.16%
COc1ccc(N2CC(C(=O)NCCS(=O)(=O)N3CCN(c4ccccc4)CC3)CC2=O)cc1 (stereo not given)	-1.82%
Cc1ccc(C(=O)NNC(=O)CSc2nnc3ccccn23)cc1	0.48%
CC(C)N(Cc1nnc(-c2ccccc2Br)o1)C(=O)c1cc(Cl)nc2ccccc12	2.07%
COc1c(O)cccc1-c1nnn(CCC(=O)OCC(=O)c2ccccc2)n1	0.78%
O=C(/C=C/[C@H]1O[C@@H](n2ccc(=O)[nH]c2=O)[C@H](O)[C@@H]1O)NCc1ccccn1	-1.68%
COC(=O)COc1cc(C)cc2oc(=O)c3c(c12)CCCC3	28.4% (active)
CCC(C)(C(=O)NC1CCCC1)N(C(=O)CNC(C)=O)c1ccc(C)cc1 (stereo not given)	1.41%
CC(C)(C)c1ccc(/C=C/C(=O)NCCCn2ccnc2)cc1	1.36%
COC(=O)Cc1nc2c(N)nc(N)nc2[nH]c1=O	159% (active)
COC(=O)c1ccc(C)c(NC(=O)Cn2c(C)csc2=O)c1	-1.21%
COc1ccc(CCN(Cc2cc3cccc(C)c3[nH]c2=O)C(=O)N2CCCC2)cc1OC	0.64%
Cc1nnc(NC(=O)CSc2nccn2-c2cccc(C)c2C)s1	1.13%
OC(c1ccc(Cl)c(F)c1)c1ncc(-c2ccccc2Cl)[nH]1 (stereo not given)	-1.69%
CC(C)OC(=O)c1ccc(COc2ccc3ccc(=O)oc3c2)o1	17.9%
c1ccc(-c2cn3c(n2)CCc2ccc4cccnc4c2-3)cc1	6.65%
Cc1ccc2[nH]c(=O)c(COC(=O)c3ccccn3)cc2c1	1.82%
COc1cccc(Cn2cnc3c([N+](=O)[O-])c(C)c(C)cc32)c1	-3.25%
CCCC1OC23CCCCC2C(C#N)(C#N)C1(C#N)C(=N)O3 (stereo not given)	48.2% (active)
CNc1nccc(-c2ccc(Cl)cc2)c1C#N	30.5% (active)
CC(C)C(NC(=O)OCc1ccccc1)C(=O)OCC(=O)N1C(C)CCCC1C (stereo not given)	2.57%
CCOCCCNC(=O)C(NC(=O)CNC(=O)c1ccccc1)c1ccc(C)cc1 (stereo not given)	-3.14%
CC(=O)NC(CC(=O)Nc1nccs1)c1ccccc1 (stereo not given)	6.36%
CC1CCCCN1C(=O)CCS(=O)(=O)Cc1ccccc1 (stereo not given)	-0.22%
COc1cc(OC)c(C2=NOC(C(=O)Nc3c(C)n(C)n(-c4ccccc4)c3=O)C2)cc1Cl (stereo not given)	-0.74%
O=C(COc1ccc2c3c(c(=O)oc2c1)CCCC3)NCC(O)c1ccccc1 (stereo not given)	15.8%
